PubChem BioAssay AID1053144 (Broad Institute, 2014)
Hit rate of the full screen: of about 3,400 compounds, about 160 (4.7%) were called active.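 The calls were made as follows: active = fitted curve reaches 30% activation at a concentration no higher than the top valid tested dose, luminescence rising; inconclusive = no clear call, values can overlap the other calls; inactive = signal moving opposite to the expected increase, plus the rest.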 Only a sample is shown. Potency and affinity values are given separately.

Assay: Wnt/beta-catenin signaling activators, dose response, cell-based, iPS-derived NPC, luciferase, Wnt3a, cherry-pick (AID 1053144);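 also: Wnt3a stimulus is conditioned medium from Wnt3a-transfected mouse L cells at 5% in well; 0% = neutral control wells and 100% = CHIR-99021 positive control wells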
Details: NPC TCF/LEF luciferase reporter, Wnt3a EC25, 24 h; series mostly up to 26 µM; activation: at the top concentration

Compound | activation
COc1ccc(-c2cc(-c3ccc(C)cc3)n[nH]2)c(O)c1 | 3.59% (inactive)
NS(=O)(=O)c1ccc2nc(NC(=O)Nc3ccccc3F)sc2c1 | 15.6% (inactive)
Cc1ccc2[nH]c(-c3cccc(N)c3)cc2c1 | 10.4% (inactive)
O=C(/C=C/c1ccc(F)cc1)NCCC1=CCCCC1 | 5.54% (inactive)
CC(C)(C)c1ccc(NC(=O)c2ccc(=O)[nH]n2)cc1 | 6.11% (inactive)
COc1ccc2cc(-c3ccsc3)ncc2c1 | 5.78% (inactive)
O=C1CC(c2ccco2)CC2=C1C=Nc1ccccc1N2 (stereo not drawn) | -0.043% (inactive)
CC1(C)CC(=O)C2=C(C1)Nc1ccccc1NC2c1ccc2c(c1)OCO2 (stereo not drawn) | 14.2% (inactive)
O=C(NCCc1cccs1)c1ccc(Cl)c(Cl)c1 | 10.3% (inactive)
COc1ccccc1C1CC(c2cccs2)=Nc2ccccc2S1 (stereo not drawn) | -0.562% (inactive)
COc1ccc2oc(C(=O)Nc3ccc(C)cn3)c(C)c2c1 | 4.94% (inactive)
COc1ccc(/C=N/Nc2nc3ccccc3o2)cc1O | -6.25% (inactive)
COc1cc(/C=N/Nc2ccccn2)ccc1O | 15.7% (inactive)
Nc1[nH]n(-c2ccccc2)c(=O)c1N=Nc1ccccc1[N+](=O)[O-] | 14.7% (inactive)
COCCNC(=O)c1ccc2c(Cl)c3c(nc2c1)CCC3 | 11.6% (inactive)
CCOC(=O)c1c(C)[nH]c(C(=O)OCC(=O)c2ccccc2)c1C | 14.7% (inactive)
CCOC(=O)c1c(C)[nH]c(C(=O)OCc2ccccc2)c1C | 11.5% (inactive)
CCOC(=O)N1CCC(N2CCCC(C(=O)c3cc(F)ccc3OC)C2)CC1 (stereo not drawn) | -0.943% (inactive)
COc1ccc(N2CCN(c3ccc(NC(=O)/C=C\C(=O)O)cc3)CC2)cc1 | 0.048% (inactive)
Cc1ccc(-c2nn(-c3ccccc3)cc2C=O)o1 | 9.4% (inactive)
O=C(NCc1cccnc1)C(=O)Nc1nc2ccccc2s1 | 7.41% (inactive)
OCC1(CCOc2ccccc2)CCN(Cc2ccccc2C(F)(F)F)CC1 | -1.43% (inactive)
Nc1ccc2nc(NC(=O)C3CCCCC3)sc2c1 | 13.5% (inactive)

Compound | activation
Cc1cc(/C=N/NC(=O)c2ccccc2F)c(C)n1-c1ccccc1 | 5.67% (inactive)
COc1ccc(N2C(=O)c3ccccc3C2O)cc1 (stereo not drawn) | 7.59% (inactive)
COc1ccc(CN2C(=O)c3cccc4cccc(c34)C2=O)cc1 | -0.645% (inactive)
O=C(c1cc2cc(F)ccc2[nH]1)N1CCc2ccccc21 | 10.3% (inactive)
Cc1ccnc2ccc(-c3nc4ccccc4o3)cc12 | 12.7% (inactive)
Cc1ccc(-c2nc3ccsc3c(=O)o2)cc1 | 8% (inactive)
COc1ccc(C2CC(=O)N(C)c3ccccc3S2)cc1OC (stereo not drawn) | 17.8% (inactive)
Clc1cccc(-c2ccc3ncnc(NCc4cccs4)c3c2)c1 | 8.6% (inactive)
O=c1cc(-c2ccccc2)oc2ccc(Cl)cc12 | 8.75% (inactive)
O=c1cc(-c2ccc3c(c2)OCCO3)oc2ccc(Cl)cc12 | 5.72% (inactive)
C/C(=N/NC(=O)c1ccco1)c1ccc(NC(=O)c2ccc(F)cc2)cc1 | 3.65% (inactive)
Cc1ccccc1-c1nnc(-c2cccc3ccccc23)o1 | 7.55% (inactive)
Cc1cccc(-c2nnc(-c3cccc4ccccc34)o2)c1 | 6.2% (inactive)
Nc1ccc(-c2nnc(-c3ccc(N)cc3)o2)cc1 | 9.86% (inactive)
Cc1ccc(NC(=O)N2CCC(c3ccccc3)C2)cc1C (stereo not drawn) | 18% (inactive)
O=C(Cc1nc2ccccc2[nH]c1=O)c1ccccc1 | 7.66% (inactive)
CCc1cc(C(=O)Cc2nc3ccccc3[nH]2)c(O)cc1O | 5.81% (inactive)
CCc1ccc(C(=O)COC(=O)c2ccccc2OC)cc1 | 15.9% (inactive)
COc1ccc(-c2nnc(SCC(=O)Nc3cccc(Cl)c3)o2)cc1 | 5.55% (inactive)
COc1ccc(-c2nnc(SCC(C)C)o2)cc1 | 5.72% (inactive)
Cc1onc(C(=O)Nc2sc3c(c2C#N)CCCC3)c1[N+](=O)[O-] | 3.37% (inactive)
Cc1cc(NC(=O)c2cccc(F)c2)ncc1NC(=O)c1ccco1 | 5.89% (inactive)
O=C(/C=C/C=C/c1ccccc1)c1ccco1 | 19.1% (inactive)

Compound | activation
Cc1ccc(N/C=C/C(=O)c2ccco2)c(O)c1 | 12.8% (inactive)
Cc1ccnc(NC(=O)c2cc3cc(F)ccc3s2)c1 | 5.25% (inactive)
CC(C)NC(=O)c1cc(-c2cccs2)on1 | 21.6% (inactive)
Cc1ccc(NC(=O)c2cc(-c3cccs3)on2)cc1C | 9.24% (inactive)
CCc1cc(CNC(=O)CCc2nnc(CCCc3ccccc3)o2)on1 | 12% (inactive)
O=C(NC(=O)c1ccc(F)cc1F)Nc1ccc(Cl)cc1 | 17.1% (inactive)
Nc1ccc(O)c2c(=O)cc(-c3ccccc3Cl)oc12 | 7.45% (inactive)
CCCOc1ccc(-c2csc3nc[nH]c(=O)c23)cc1 | 4.45% (inactive)
COc1ccc2[nH]c(-c3ccccc3)cc2c1 | 6.06% (inactive)
COc1ccc2cc(CCNC(=O)c3cccs3)c(=O)[nH]c2c1 | 9.16% (inactive)
Cc1ccc(CONC(=O)c2ccc(C)cc2)cc1 | 8.43% (inactive)
Nc1ccc(N=Nc2ccccc2)c(N)n1 | 12.5% (inactive)
COc1ccc(N=Nc2ccc(N)nc2N)cc1 | 12.9% (inactive)
CCOC(=O)C1(Cc2ccccc2)CCCN(C(=O)COc2ccccc2OC)C1 (stereo not drawn) | 9.49% (inactive)
Cn1c(SCc2ccccc2F)nnc1-c1ccccn1 | 13.6% (inactive)
Cn1c(SCC(=O)c2ccccc2)nnc1-c1ccccn1 | 11.4% (inactive)
Cc1ccc(NC(=O)C(=O)NCCCN2CCCC2=O)cc1 | 6.01% (inactive)
COc1ccc2oc(=O)c(-c3nc4ccccc4o3)cc2c1 | 16.9% (inactive)
COc1cccc2cc(-c3nc4ccccc4o3)c(=O)oc12 | 6.12% (inactive)
N/C(=N\OC(=O)c1cccs1)c1ccc(Cl)cc1 | 10.6% (inactive)
O=C(Nc1ccccc1)Nc1nnc(-c2ccccc2)s1 | 8.64% (inactive)
COc1ccc(C(C(=O)NC2CCCC2)n2c(C3CCN(C(C)=O)CC3)nc3ccccc32)cc1 (stereo not drawn) | 16.6% (inactive)
c1ccc2c(c1)Cc1cc3ccccc3nc1-2 | 15.7% (inactive)

Compound | activation
O=C(/C=C/c1ccc(N2CCOCC2)cc1)c1ccccc1 | 5.79% (inactive)
O=C(O)c1ccc2c(c1)C(=O)N(c1ccc(C(=O)OCC(=O)c3ccccc3)cc1)C2=O | 7.5% (inactive)
CCC(C)C(=O)Nc1nc2ccc(OC)cc2s1 (stereo not drawn) | 11.1% (inactive)
CC(=O)Nc1nonc1NC(=O)c1ccc(C(C)(C)C)cc1 | 6.59% (inactive)
CCCCn1c(CN2CCN(C(=O)OCC)CC2)nc2c1c(=O)n(C)c(=O)n2C | 1.14% (inactive)
Fc1ccccc1-c1nc(-c2ccccc2)no1 | 4.1% (inactive)
Cc1ccc(-c2noc(-c3ccccc3F)n2)cc1 | 7.61% (inactive)
Cc1ccc(OCc2cc(C(=O)NCC(C)(C)N3CCOCC3)no2)cc1C | 13.3% (inactive)
NC(=O)CSc1nnc(NC(=O)c2ccc3ccccc3c2)s1 | 8.39% (inactive)
CC1CCN(C(=O)CSc2nc3ccccc3s2)CC1 | 7.04% (inactive)
CC1CCC2(CC1)NC(=O)N(CC(=O)Nc1sc3c(c1C(N)=O)CCC3)C2=O (stereo not drawn) | 5.23% (inactive)
NC(=O)c1c(NC(=O)c2ccccc2)sc2c1CCC2 | 9.7% (inactive)
CN1CCN(c2ccc(NC(=O)c3ccc(-c4ccccc4F)o3)cc2)CC1 | 13.4% (inactive)
CCn1c(SCC(=O)c2ccccc2)nnc1-c1cnccn1 | 9.13% (inactive)
Cn1c(SCC(=O)c2ccccc2)nnc1-c1ccc(O)cc1 | 13% (inactive)
O=C(Nc1nnc(C2CCCCC2)s1)c1cccs1 | 4.29% (inactive)
Cc1ccnc(N/C=C/C(=O)c2ccc(Br)cc2)c1 | 3.27% (inactive)
Cc1nc2ccc(-c3nc4cc(N)ccc4o3)cc2[nH]1 | 3.55% (inactive)
Nc1ccc(-c2nc3ccc([N+](=O)[O-])cc3[nH]2)cc1 | 18.3% (inactive)
CCCOc1ccc(C(=O)Nc2ccc3c(c2)OCO3)cc1 | 13.3% (inactive)
CC1CCC(NC(=O)c2cccn2C)CC1 (stereo not drawn) | 2.89% (inactive)
C=C(C)CNC(=O)CCc1nnc(Cc2cccc(C(F)(F)F)c2)o1 | 17% (inactive)
O=C(COc1ccc2c(c1)OCO2)Nc1ccccc1F | 8.94% (inactive)

Compound | activation
O=C(NCC(c1ccco1)N1CCCC1)c1cc(=O)[nH]c2ccccc12 (stereo not drawn) | 0.695% (inactive)
O=C(O)c1ccccc1SCc1cn2cc(Cl)ccc2n1 | 9.86% (inactive)
CCOC(=O)/C(=C/c1ccc(OC(=O)c2ccncc2)cc1)C(C)=O | 2.42% (inactive)
CN1CCSc2ccc(C(=O)Nc3ccc(Cl)cc3)cc21 | 12.8% (inactive)
COc1ccc(NC(=O)c2ccc3c(c2)N(C)CCS3)cc1 | 8.32% (inactive)
Cc1ccc2c(c1)c1c(n2C)-c2[nH]ncc2CC1 | 8.88% (inactive)
COC(=O)c1nn(-c2ccc(C)cc2)c2nnc(Cc3ccccc3)c(=O)n12 | 1.09% (inactive)
COC(=O)c1ccc(NC(=O)c2ccco2)cc1 | 24.7% (inactive)
O=C(Nc1ccc(Cl)cc1)c1ccco1 | 6.38% (inactive)
COc1ncccc1-c1nnn(-c2ccccc2)n1 | 8.3% (inactive)
CC(=O)NC(CC(=O)NNC(=O)COc1c(C)cccc1C)c1ccccc1 (stereo not drawn) | -0.753% (inactive)
Cc1cc(NC(=O)c2ccccc2)ncc1NC(=O)c1ccco1 | 6.34% (inactive)
CSc1nccc(N/N=C/c2ccccc2)n1 | 9.49% (inactive)
O=C(c1cc(-c2ccccc2)on1)N1CCCCCC1 | 13.4% (inactive)
O=c1c2ccccc2oc2ccc(NCCCn3ccnc3)cc12 | 0.761% (inactive)
O=C(NC1CCCC1)c1cc(-c2ccc(Cl)cc2)on1 | 13.5% (inactive)
O=C(NCc1cccs1)c1cc(-c2ccc(O)cc2)on1 | 9.8% (inactive)
COc1ccc(C(=O)c2c[nH]c(C(=O)NCCCn3ccnc3)c2)cc1 | 2.91% (inactive)
O=C(NC1CCCCC1)c1cc(-c2cccs2)on1 | 6.56% (inactive)
CC(C)(C)c1cccc(N/C(=C\C(=O)c2ccccc2)c2ccccc2)c1 | -2.87% (inactive)
CC(=O)c1ccc(OCc2ccccc2)c(C)c1O | 6.75% (inactive)
O=C(Nc1nnc(-c2ccco2)s1)C1CC1 | 4.36% (inactive)
COc1cccc(N=c2oc3ccccc3cc2-c2nc3ccccc3[nH]2)c1 | -4.17% (inactive)

Compound | activation
Cc1cc(C(=O)Nc2ccc(Br)cn2)sc1C | 8.02% (inactive)
O=C(Nc1ccc(Br)cn1)c1ccc(Cl)s1 | 2.47% (inactive)
CC(=O)c1cc(F)ccc1OCC(=O)Nc1ccc2c(c1)OCO2 | 8% (inactive)
O=S(=O)(c1cccs1)N1CCCc2cccc(O)c21 | 8.4% (inactive)
COc1cccc(OCc2cc(C(=O)N3CCN(c4ccccc4OC)CC3)no2)c1 | 6.95% (inactive)
O=C(O)COn1c(-c2ccccc2)nc2ccc([N+](=O)[O-])cc21 | 8.93% (inactive)
Cc1ccnc(SCc2cc(=O)c(OC(=O)c3ccc(Br)o3)co2)n1 | 7.99% (inactive)
O=C(/C=C/c1ccccc1)NC(=O)c1ccccc1O | 5.83% (inactive)
O=C(/C=C/c1ccc2c(c1)OCO2)c1ccc[nH]1 | 6.1% (inactive)
COc1ccc(/C=C/C(=O)c2cc3c(cc2N)OCO3)cc1 | 6.99% (inactive)
O=C(/C=C/c1cc2ccccc2o1)c1ccccc1O | 9.57% (inactive)
O=C(N/N=C/c1ccc(N2CCOCC2)cc1)c1cccs1 | 8.99% (inactive)
CCc1sc(C(=O)N2CCc3ccccc32)cc1C | 3.85% (inactive)
CC(C)[C@H](NC(=O)OCc1ccccc1)C(=O)OCC(=O)c1ccccc1 | 4.59% (inactive)
COc1cc(/C=C/C(=O)N2C(=O)c3cccc(N)c3C2=O)cc(OC)c1OC | -6.94% (inactive)
COc1ccc(NC(=O)c2cc3ccccc3cc2O)cc1 | 12.5% (inactive)
COc1cc2ccccc2cc1C(=O)Nc1ccc(O)cc1 | 8.68% (inactive)
Cc1ccc(NC(=O)c2ccccc2NC(=O)Cc2ccccc2)cc1 | 7.38% (inactive)
Cc1cnc(C(=O)Nc2ccc(C(C)C)cc2)cn1 | 12.2% (inactive)
Cc1cc(C)n(-c2nnc3c4ccccc4n(C)c3n2)n1 | 16.2% (inactive)
O=C(Nc1ccc2c(c1)OCO2)c1ccc(CO)cc1 | 6.96% (inactive)
CCOC(=O)CSc1nc2ccccc2c(=O)n1NC(=O)c1ccccc1 | 15% (inactive)
c1cncc(CSc2ccc(-c3ccc4c(c3)OCO4)nn2)c1 | 7.68% (inactive)
